“And” between values parts separate entries of the source, which are not always exact repeats. Equal entries are not always repeated. In all, about 5,500 compounds went through this assay and about 2,000 (36%) were called active. Roughly 18% stayed inconclusive and do not appear here. Rule as the data show it: active = normalized growth mostly below about 0.91 (no sharp cut-off); inconclusive = no clear call, values can overlap the other calls; inactive = mostly above about 0.92. This is one part of the list.
Assay: chemical genetic growth profiling, strain panel (AID 1159580);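 also: tested at 20 µM; growth read once vehicle control cultures reached saturation at 30 °C; 1 = growth at the plate median or of vehicle wells; lower values mean less growth of the strain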
Conditions: growth OD

Measured: normalized growth

CC(=O)O[C@@H]1CC2C(C)(C)C(=O)C=C[C@]2(C)C2CC[C@]3(C)C(=CC(=O)O[C@H]3c3ccoc3)[C@@]21C (stereo partly drawn)
inactive: S. cerevisiae deletion strains, locus YAL013W, strain DEP1, hits give low values 0.996 | S. cerevisiae deletion strains, locus YAL021C, strain ccr4, hits give low values 1.01 | S. cerevisiae deletion strains, locus YAL026C, strain drs2, hits give low values 1.01 | S. cerevisiae deletion strains, locus YAL030W, strain snc1, hits give low values 1 | S. cerevisiae deletion strains, locus YBL061C, strain skt5, hits give low values 1.03 | S. cerevisiae deletion strains, locus YBR009C, strain hhf1, hits give low values 1.01 | S. cerevisiae deletion strains, locus YBR021W, strain FUR4, hits give low values 0.988 | S. cerevisiae deletion strains, locus YBR023C, strain chs3, hits give low values 1 | S. cerevisiae deletion strains, locus YBR171W, strain sec66, hits give low values 1.01 | S. cerevisiae deletion strains, locus YBR229C, strain ROT2, hits give low values 0.941 | S. cerevisiae deletion strains, locus YBR231C, strain swc5, hits give low values 0.998 | S. cerevisiae deletion strains, locus YBR279W, strain paf1, hits give low values 1.01 | S. cerevisiae deletion strains, locus YCL011C, strain gbp2, hits give low values 0.993 | S. cerevisiae deletion strains, locus YCL016C, strain dcc1, hits give low values 1.01 | S. cerevisiae deletion strains, locus YCL029C, strain bik1, hits give low values 0.977 | S. cerevisiae deletion strains, locus YCL069W, strain vba3, hits give low values 1 | S. cerevisiae deletion strains, locus YCR088W, strain abp1, hits give low values 1.01 | S. cerevisiae deletion strains, locus YDL005C, strain med2, hits give low values 0.995 | S. cerevisiae deletion strains, locus YDL035C, strain GPR1, hits give low values 0.964 | S. cerevisiae deletion strains, locus YDL040C, strain nat1, hits give low values 1 | S. cerevisiae deletion strains, locus YDL074C, strain BRE1, hits give low values 0.979 | S. cerevisiae deletion strains, locus YDL101C, strain DUN1, hits give low values 1 | S. cerevisiae deletion strains, locus YDL185W, strain tfp1, hits give low values 0.959 | S. cerevisiae deletion strains, locus YDL192W, strain arf1, hits give low values 0.978 | S. cerevisiae deletion strains, locus YDR001C, strain nth1, hits give low values 1.01 | S. cerevisiae deletion strains, locus YDR069C, strain doa4, hits give low values 1.02 | S. cerevisiae deletion strains, locus YDR101C, strain arx1, hits give low values 0.956 | S. cerevisiae deletion strains, locus YDR137W, strain rgp1, hits give low values 1.05 | S. cerevisiae deletion strains, locus YDR159W, strain sac3, hits give low values 1.01 | S. cerevisiae deletion strains, locus YDR162C, strain NBP2, hits give low values 0.988 | S. cerevisiae deletion strains, locus YDR195W, strain ref2 0.968 | S. cerevisiae deletion strains, locus YDR297W, strain sur2, hits give low values 0.992 | S. cerevisiae deletion strains, locus YDR318W, strain mcm21, hits give low values 0.983 | S. cerevisiae deletion strains, locus YDR334W, strain swr1, hits give low values 1.01 | S. cerevisiae deletion strains, locus YDR335W, strain msn5, hits give low values 1.01 | S. cerevisiae deletion strains, locus YDR388W, hits give low values 0.983 | S. cerevisiae deletion strains, locus YDR392W, strain spt3, hits give low values 1.01 | S. cerevisiae deletion strains, locus YDR502C, strain sam2, hits give low values 1.02 | S. cerevisiae deletion strains, locus YEL003W, strain gim4, hits give low values 1.01 | S. cerevisiae deletion strains, locus YEL037C, strain rad23, hits give low values 1 | S. cerevisiae deletion strains, locus YEL061C, strain CIN8 (second series), hits give low values 1.01 | S. cerevisiae deletion strains, locus YER015W, strain faa2, hits give low values 1.01 | S. cerevisiae deletion strains, locus YER016W, strain bim1, hits give low values 1.01 | S. cerevisiae deletion strains, locus YER110C, hits give low values 0.966 | S. cerevisiae deletion strains, locus YER111C, strain swi4, hits give low values 1.01 | S. cerevisiae deletion strains, locus YER155C, strain BEM2 (second series), hits give low values 1 | S. cerevisiae deletion strains, locus YER155C, strain BEM2, hits give low values 0.989 | S. cerevisiae deletion strains, locus YER167W, strain BCK2, hits give low values 0.975 | S. cerevisiae deletion strains, locus YFR010W, strain ubp6, hits give low values 1.01 | S. cerevisiae deletion strains, locus YGL078C, strain dbp3, hits give low values 1.02 | S. cerevisiae deletion strains, locus YGL086W, strain mad1, hits give low values 0.992 | S. cerevisiae deletion strains, locus YGL167C, strain pmr1, hits give low values 1 | S. cerevisiae deletion strains, locus YGL173C, strain kem1, hits give low values 1 | S. cerevisiae deletion strains, locus YGL227W, strain vid30, hits give low values 1.01 | S. cerevisiae deletion strains, locus YGL240W, strain doc1, hits give low values 1 | S. cerevisiae deletion strains, locus YGL248W, strain PDE1, hits give low values 1.01 | S. cerevisiae deletion strains, locus YGL253W, strain hxk2, hits give low values 0.998 | S. cerevisiae deletion strains, locus YGR135W, strain pre9, hits give low values 1.1 | S. cerevisiae deletion strains, locus YGR252W, strain gcn5, hits give low values 1.04 | S. cerevisiae deletion strains, locus YHR013C, strain ard1, hits give low values 0.988 | S. cerevisiae deletion strains, locus YHR027C, strain rpn1, hits give low values 0.993 | S. cerevisiae deletion strains, locus YHR030C, strain SLT2, hits give low values 1.02 | S. cerevisiae deletion strains, locus YHR079C, strain IRE1 (second series), hits give low values 0.982 | S. cerevisiae deletion strains, locus YHR079C, strain IRE1, hits give low values 0.997 | S. cerevisiae deletion strains, locus YHR094C, strain hxt1, hits give low values 0.969 | S. cerevisiae deletion strains, locus YHR129C, strain ARP1, hits give low values 0.993 | S. cerevisiae deletion strains, locus YHR142W, strain chs7, hits give low values 1.04 | S. cerevisiae deletion strains, locus YHR200W, strain rpn10, hits give low values 0.994 | S. cerevisiae deletion strains, locus YIL066C, strain RNR3, hits give low values 0.956 | S. cerevisiae deletion strains, locus YIL073C, strain SPO22, hits give low values 0.989 | S. cerevisiae deletion strains, locus YIL125W, strain kgd1, hits give low values 0.981 | S. cerevisiae deletion strains, locus YIR030C, strain dcg1, hits give low values 0.987 | S. cerevisiae deletion strains, locus YJL092W, strain hpr5, hits give low values 1 | S. cerevisiae deletion strains, locus YJL095W, strain BCK1 (second series), hits give low values 0.999 | S. cerevisiae deletion strains, locus YJL095W, strain BCK1, hits give low values 1.06 and 1.03 | S. cerevisiae deletion strains, locus YJL115W, strain asf1, hits give low values 1 | S. cerevisiae deletion strains, locus YJL129C, strain trk1, hits give low values 1.02 | S. cerevisiae deletion strains, locus YJL134W, strain LCB3, hits give low values 0.97 | S. cerevisiae deletion strains, locus YJL154C, strain vps35, hits give low values 1 | S. cerevisiae deletion strains, locus YJL164C, strain tpk1, hits give low values 1 | S. cerevisiae deletion strains, locus YJL166W, strain qcr8, hits give low values 1 | S. cerevisiae deletion strains, locus YJL168C, strain set2, hits give low values 0.995 | S. cerevisiae deletion strains, locus YJL187C, strain SWE1 (second series), hits give low values 1.03 | S. cerevisiae deletion strains, locus YJR066W, strain TOR1, hits give low values 0.96 | S. cerevisiae deletion strains, locus YKL009W, strain mrt4, hits give low values 0.986 | S. cerevisiae deletion strains, locus YKL068W, hits give low values 0.992 | S. cerevisiae deletion strains, locus YKL085W, strain MDH1 (second series), hits give low values 0.996 | S. cerevisiae deletion strains, locus YKL085W, strain MDH1, hits give low values 0.996 | S. cerevisiae deletion strains, locus YKL160W, strain elf1, hits give low values 1.01 | S. cerevisiae deletion strains, locus YKR001C, strain vps1, hits give low values 0.985 | S. cerevisiae deletion strains, locus YKR026C, strain gcn3, hits give low values 1.01 | S. cerevisiae deletion strains, locus YKR091W, strain srl3, hits give low values 1 | S. cerevisiae deletion strains, locus YLL001W, strain dnm1, hits give low values 1.01 | S. cerevisiae deletion strains, locus YLL026W, hits give low values 1.02 | S. cerevisiae deletion strains, locus YLL041C, strain sdh2, hits give low values 1.02 | S. cerevisiae deletion strains, locus YLR027C, strain aat2, hits give low values 1.01 | S. cerevisiae deletion strains, locus YLR039C, strain RIC1, hits give low values 0.971 | S. cerevisiae deletion strains, locus YLR058C, strain SHM2, hits give low values 0.981 | S. cerevisiae deletion strains, locus YLR102C, strain apc9, hits give low values 0.974 | S. cerevisiae deletion strains, locus YLR113W, strain HOG1, hits give low values 0.962 | S. cerevisiae deletion strains, locus YLR221C, strain rsa3, hits give low values 1 | S. cerevisiae deletion strains, locus YLR258W, strain gsy2, hits give low values 1 | S. cerevisiae deletion strains, locus YLR262C, strain YPT6 (second series), hits give low values 1.01 | S. cerevisiae deletion strains, locus YLR268W, strain sec22, hits give low values 0.964 | S. cerevisiae deletion strains, locus YLR320W, strain mms22, hits give low values 1.01 | S. cerevisiae deletion strains, locus YLR342W, strain FKS1 (second series), hits give low values 1 | S. cerevisiae deletion strains, locus YLR342W, strain FKS1, hits give low values 0.999 | S. cerevisiae deletion strains, locus YLR357W, strain rsc2, hits give low values 1.03 | S. cerevisiae deletion strains, locus YLR370C, strain arc18, hits give low values 1.02 | S. cerevisiae deletion strains, locus YLR371W, strain rom2, hits give low values 0.967 | S. cerevisiae deletion strains, locus YLR384C, strain iki3, hits give low values 1.02 | S. cerevisiae deletion strains, locus YLR418C, strain cdc73, hits give low values 1.04 | S. cerevisiae deletion strains, locus YML016C, strain PPZ1, hits give low values 0.973 | S. cerevisiae deletion strains, locus YML032C, strain rad52, hits give low values 0.966 | S. cerevisiae deletion strains, locus YML120C, strain ndi1, hits give low values 0.993 | S. cerevisiae deletion strains, locus YML124C, strain tub3, hits give low values 0.989 | S. cerevisiae deletion strains, locus YMR058W, strain fet3, hits give low values 1 | S. cerevisiae deletion strains, locus YMR078C, strain ctf18, hits give low values 0.983 | S. cerevisiae deletion strains, locus YMR125W, strain sto1, hits give low values 0.999 | S. cerevisiae deletion strains, locus YMR129W, hits give low values 1 | S. cerevisiae deletion strains, locus YMR205C, strain PFK2, hits give low values 1 | S. cerevisiae deletion strains, locus YMR223W, strain ubp8, hits give low values 1.01 | S. cerevisiae deletion strains, locus YMR231W, strain pep5, hits give low values 1.01 | S. cerevisiae deletion strains, locus YMR307W, strain GAS1, hits give low values 0.896 | S. cerevisiae deletion strains, locus YNL067W, strain RPL9B, hits give low values 1.04 | S. cerevisiae deletion strains, locus YNL071W, strain lat1, hits give low values 1.01 | S. cerevisiae deletion strains, locus YNL153C, strain GIM3, hits give low values 1.02 | S. cerevisiae deletion strains, locus YNL183C, strain NPR1, hits give low values 0.993 | S. cerevisiae deletion strains, locus YNL209W, strain ssb2, hits give low values 0.991 | S. cerevisiae deletion strains, locus YNL233W, strain BNI4, hits give low values 1.02 | S. cerevisiae deletion strains, locus YNL248C, strain rpa49, hits give low values 1.02 | S. cerevisiae deletion strains, locus YNL250W, strain rad50, hits give low values 0.994 | S. cerevisiae deletion strains, locus YNL271C, strain bni1, hits give low values 0.988 | S. cerevisiae deletion strains, locus YNL298W, strain CLA4, hits give low values 0.963 | S. cerevisiae deletion strains, locus YNL307C, strain MCK1, hits give low values 0.991 | S. cerevisiae deletion strains, locus YNL322C, strain KRE1 (second series), hits give low values 1 | S. cerevisiae deletion strains, locus YNR049C, strain mso1, hits give low values 1.02 | S. cerevisiae deletion strains, locus YNR052C, strain pop2, hits give low values 1.02 | S. cerevisiae deletion strains, locus YOL006C, strain TOP1, hits give low values 0.97 | S. cerevisiae deletion strains, locus YOL012C, strain htz1 0.746 | S. cerevisiae deletion strains, locus YOL147C, strain pex11, hits give low values 0.982 | S. cerevisiae deletion strains, locus YOR001W, strain rrp6, hits give low values 1.01 | S. cerevisiae deletion strains, locus YOR061W, strain CKA2, hits give low values 0.948 | S. cerevisiae deletion strains, locus YOR069W, strain VPS5, hits give low values 0.992 | S. cerevisiae deletion strains, locus YOR070C, strain gyp1, hits give low values 1.02 | S. cerevisiae deletion strains, locus YOR080W, strain dia2, hits give low values 0.995 | S. cerevisiae deletion strains, locus YOR083W, strain WHI5, hits give low values 1 | S. cerevisiae deletion strains, locus YOR106W, strain vam3, hits give low values 1.01 | S. cerevisiae deletion strains, locus YOR136W, strain idh2, hits give low values 0.986 | S. cerevisiae deletion strains, locus YOR144C, strain elg1, hits give low values 0.979 | S. cerevisiae deletion strains, locus YOR184W, strain ser1, hits give low values 0.935 | S. cerevisiae deletion strains, locus YOR231W, strain MKK1, hits give low values 1.03 | S. cerevisiae deletion strains, locus YOR265W, strain rbl2, hits give low values 1.03 | S. cerevisiae deletion strains, locus YOR270C, strain vph1, hits give low values 1.07 | S. cerevisiae deletion strains, locus YOR290C, strain snf2, hits give low values 0.996 | S. cerevisiae deletion strains, locus YOR316C, strain cot1, hits give low values 0.981 | S. cerevisiae deletion strains, locus YPL051W, strain arl3, hits give low values 1.01 | S. cerevisiae deletion strains, locus YPL078C, strain atp4, hits give low values 1 | S. cerevisiae deletion strains, locus YPL106C, strain sse1, hits give low values 0.986 | S. cerevisiae deletion strains, locus YPL240C, strain hsp82, hits give low values 1 | S. cerevisiae deletion strains, locus YPL241C, strain CIN2, hits give low values 0.981 | S. cerevisiae deletion strains, locus YPL256C, strain CLN2, hits give low values 1 | S. cerevisiae deletion strains, locus YPR119W, strain clb2, hits give low values 0.988 | S. cerevisiae deletion strains, locus YPR141C, strain kar3, hits give low values 0.992 | S. cerevisiae deletion strains, locus YPR163C, strain tif3, hits give low values 0.971 | S. cerevisiae deletion strains, locus YPR167C, strain met16, hits give low values 0.997 | S. cerevisiae deletion strains, strain wtn01, hits give low values 0.961 | S. cerevisiae strains, strain wild type, hits give low values 0.97

From PubChem BioAssay AID1159580 (chemical genetic matrix, 2015)
